Assay results from PubChem BioAssay AID602252 (Broad Institute, 2012).
In all, about 300,000 compounds went through this assay and about 2,700 (0.9%) were called active. This excerpt belongs to a sample that is enriched for actives. A number with no mark means an inactive call.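 How the source made its calls: active means mean inhibition of at least 30% with at least half of replicates also reaching 30%; inconclusive means no clear call, values can overlap the other calls; inactive means the rest.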

These molecules were tested against Golgi-associated PDZ and coiled-coil motif-containing protein (Homo sapiens) (UniProt Q9HD26) (assay: untagged CAL PDZ binding inhibitors, primary screen, biochemical, fluorescence polarization, HTS (AID 602252;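 further: 0% = DMSO neutral control and 100% = excess unlabeled competitor peptide PRC23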)). Conditions: purified CAL PDZ, TMR-peptide fluorescence polarization, 1 h; at 24.9 µM; stronger effect = higher value.

Row | Structure (SMILES) | inhibition
1 | O=C1OCC2=C1C(c1ccc(Cl)cc1)c1cc3c(cc1O2)OCO3 (stereo not given) | 7.51%
2 | COc1ccc(CC(NC(C)=O)C(=O)NC2CCN(C(=O)C3CC3)CC2)cc1OC (stereo not given) | 5.28%
3 | O=c1oc2ccccc2c(=O)c2ccccc12 | 39.9% (active)
4 | Cc1cn(C2CC(O)C(CO)O2)c(=O)n(CCCc2ccccc2)c1=O (stereo not given) | -2.38%
5 | O=C(Cn1cnc2cc([N+](=O)[O-])ccc2c1=O)NC(=O)NCc1ccccc1 | 65.7% (active)
6 | CC(C)N(C(=O)[C@H]1C[C@H](CC(=O)NCCC2=CCCCC2)C(=O)N2CCc3c([nH]c4cc(CCC(=O)N(C)C)ccc34)[C@]12C)C(C)C | -1.76%
7 | CCN(CC(=O)NCc1ccc(Cl)cc1)C(=O)c1c(C)noc1C | -2.21%
8 | C/C(=C\c1ccco1)CN1CCC(N2CCC(C(=O)N3CCOCC3)CC2)CC1 | 5.25%
9 | CC(=O)c1c(C)[nH]c(C(=O)OCC(=O)NCCC(C)C)c1C | 66.4% (active)
10 | COc1ccc(-c2c(-c3cc(OC)cc(OC)c3)n(C)c3ccc(-c4ccn[nH]4)cc23)cc1 | -3.15%
11 | N#CCCN1CCN(S(=O)(=O)c2ccc(S(=O)(=O)N3CCCC3)cc2)CC1 | 2.13%
12 | COc1cccc(C(=O)N2CCCC(CCC(=O)NCc3ccc(F)c(F)c3)C2)c1 (stereo not given) | -10.1%
13 | O=C(NC1CCCCC1)N1CCc2[nH]c3ccccc3c2C1 | 73.4% (active)
14 | NC(=S)N/N=C/c1ccc([N+](=O)[O-])cc1 | 1.65%
15 | CN1C(c2ccc(F)cc2)=CS/C1=C(/C#N)c1nnc2n1-c1ccccc1SC2 | 7.66%
16 | Cc1ccccc1NCC(=O)N/N=C\c1ccc([N+](=O)[O-])s1 | -2.26%
17 | CN(C)S(=O)(=O)c1cccc(NC(=O)Cc2ccsc2)c1 | 56.9% (active)
18 | CCCNC(=O)CCc1c(C)nc2c(c(C)nn2-c2ccccc2)c1C | -0.965%
19 | COc1ccccc1N(CCOc1ccccc1)S(=O)(=O)c1ccccc1 | 71% (active)
20 | Nc1ncnc2c1ncn2[C@@H]1O[C@H](CNCc2cccn2-c2nccs2)[C@@H](O)[C@H]1O | -2.1%
21 | CCOC(=O)CSc1nnc(NC(=O)c2cccc(S(=O)(=O)N3CCCCC3)c2)s1 | -0.488%
22 | COc1ccc(CNC(=O)C2CCN(S(=O)(=O)N3CCOCC3)CC2)cc1 | -1.68%
23 | CSc1ccccc1NC(=O)c1ccc2c(c1)CCN2S(C)(=O)=O | -1.36%

Row | Structure (SMILES) | inhibition
24 | COc1ccc(/C=C(/NC(=O)c2ccccc2)C(=O)Nc2cccc(C(=O)O)c2)cc1 | -4.34%
25 | C=CCOC(=O)N1CCC2CC1c1cc(-c3ccc(OC)cc3)ccc12 (stereo not given) | -1.31%
26 | CC(CN1CCOCC1)OC(=O)c1ccc(Cl)cc1Cl (stereo not given) | -2.34%
27 | CN(C)C(CNC(=O)c1cc2ccccc2o1)c1ccccc1 (stereo not given) | -5.09%
28 | COc1cc(OC)cc(-c2nnc(N(C)C(=O)c3ccncc3)s2)c1 | -5.84%
29 | COc1cccc(NC(=O)C(=O)c2cn(CC(=O)N3CCOCC3)c3ccccc23)c1 | -2.58%
30 | COc1ccc(CCNC(=O)c2ccc(NC(=O)CC3SC(N4CCCCC4)=NC3=O)cc2)cc1OC (stereo not given) | -1.27%
31 | CCCCn1c(N)c(N(CCOC)C(=O)c2cccc(S(=O)(=O)N3CCCCC3)c2)c(=O)[nH]c1=O | -4.58%
32 | Cc1ccc(OCC(=O)Nc2cccc3c2CCCC3)cc1C | 1.05%
33 | O=C(NCCN1CCOC1=O)C1CCC(=O)N(CCc2ccc(Cl)cc2)C1 (stereo not given) | -3.91%
34 | COCc1nnc(NC(=O)CS(=O)(=O)Cc2ccccc2)s1 | -3.64%
35 | COc1cc(O)c2c(=O)c3c(O)c(O)ccc3oc2c1OC | -1.48%
36 | O=C(CC1Sc2ccccc2NC1=O)NNc1ccc(Cl)c(Cl)c1 (stereo not given) | -5.96%
37 | CCN(CC)C(=O)[C@H]1C[C@H](CC(=O)NCC23CC4CC(CC(C4)C2)C3)C(=O)N2CCc3c([nH]c4cc(CCC(=O)N(C)C)ccc34)[C@]12C | -1.84%
38 | CCC(Oc1ccccc1C)C(=O)Nc1ccc(S(=O)(=O)Nc2cc(C)on2)cc1 (stereo not given) | 71.5% (active)
39 | O=C(O)C(=Cc1ccccc1[N+](=O)[O-])c1ccccc1 | -1.54%
40 | CC(C)(C)OC(=O)N(Cc1ccccc1)Cc1ccc(OCc2cccc(NC(=O)c3ccccc3)c2)cc1 | -1.04%
41 | CCC(CO)Oc1cc(NCc2ccccc2)c2ncn(C3CCCC3)c2c1 (stereo not given) | 2.05%
42 | CCOC(=O)c1c(-c2ccccc2)csc1NC(=S)NC(=O)c1ccccc1 | -5.36%
43 | CCOc1ccc(NC(=O)CN(C)CC(=O)NC(C)c2ccccc2)cc1OCC (stereo not given) | 39.5% (active)
44 | COC(=O)Nc1sc2nc(C)cc(C)c2c1-n1cccc1 | 0.432%
45 | CC(C)OC(=O)c1c(NC(=O)c2ccco2)sc2c1CCCC2 | -1.93%
